# Anthrax LF inh2 = Bacillus anthracis LF protease inhibitors, primary screen, biochemical, multiplex microsphere, MLPCN library; Lethal factor (Bacillus anthracis), P15917; multiplex microsphere protease cleavage assay; inhibition, % at 10 µM; hit rate 0.12% among 360,000; note: plate controls were buffer without enzyme for full effect and enzyme alone for no effect
# Autofluor counter = compound fluorescence in toxin protease inhibitor counterscreen; fluorescence intensity (test concentration not listed); AID 624483; compound autofluorescence counterscreen, microsphere flow cytometry; active compounds read high; hit rate 3.1% among 360,000; in the data active = fluorescence intensity above about 16000; inconclusive = no clear call, values can overlap the other calls
# BoNT-A LC inh2 = BoNT/A light chain protease inhibitors, primary screen, biochemical, flow cytometry, MLPCN library | hit rate 0.17% among 360,000 | multiplex microsphere protease substrate cleavage | inhibition, % at 10 µM | AID 588499, 2011; note: plate controls were buffer without enzyme for full effect and enzyme alone for no effect
# BoNT F protease = BoNT/F light chain protease inhibitors, primary screen, biochemical, flow cytometry, MLPCN library; inhibition, % at 10 µM; Multiplex microsphere protease cleavage assay; hit rate 0.22% among 360,000; in the data active = inhibition above about 35%, passing the limit was not always enough; inconclusive = no clear call, values can overlap the other calls; note: plate controls were buffer without enzyme for full effect and enzyme alone for no effect
# * marks the source's active call; other numbers are inactive results; u = inconclusive. Compounds with a hit are over-represented: about 3.5% of the library has one in this group of screens. Cut-off read from the data, not from the text of the source, unless noted: active = inhibition above about 30%; inconclusive = no clear call, values can overlap the other calls; inactive = below that.
SMILES,Anthrax LF inh2,Autofluor counter,BoNT-A LC inh2,BoNT F protease
CN(CCCNC(=O)CCC(=O)N1CCOc2ccccc21)Cc1ccccc1,-6,6267,-1,-17
Cc1cccc2c1OCC/C2=N\NC(=O)COc1ccccc1,0,20669*,-2,-1
CC(NC(=O)Cn1cnc([N+](=O)[O-])n1)c1ccccc1 (configuration not stated),-3,4334,-3,-56
CCNC(=O)N1C[C@H]2CON(C)[C@H]2C[C@H]1c1ccccc1Br,-4,2943,0,-1
O=C(Nc1cccc2ccccc12)/C(=C/c1ccc([N+](=O)[O-])cc1)NC(=O)c1ccccc1,18,7715,34*,25
CCOC(=O)c1nn(-c2ccc(F)cc2)c2nc(CC(C)C)c(C#N)c(=O)n12,-20,18268*,8,12
CCc1cc[n+](/C(C(=S)Nc2cccc(C)c2)=C(/[O-])c2ccc(C)c([N+](=O)[O-])c2)cc1,9,3019,32*,-22
CSc1nsc(SC)c1NC(=O)OCc1ccccc1,-3,10862,0,-5
Cc1cc(Cl)ccc1OCC(=O)OCC(=O)Nc1ccc(Cl)cn1,-8,2962,0,-2
COc1cccc(CN2C(=O)CCC2(C)C(=O)NC2CCCCC2)c1 (configuration not stated),-7,4481,0,-7
CCOC(=O)Cn1c(=O)oc2cc(S(=O)(=O)NCCC(C)C)ccc21,-2,4181,-1,8
CC1CCN(S(=O)(=O)c2ccc(C(=O)N3CCCC(C(F)(F)F)C3)cc2)CC1 (configuration not stated),-2,5409,0,7
O=C(CSc1nnc2n1CCCN2C(=S)Nc1ccc(Cl)cc1)c1ccccc1,0,20424*,4,6
CCOC(=O)c1[nH]c(C)c(C(=O)NCCCN2CCOCC2)c1C,-3,10335,1,8
O=C(CSc1nccc(=O)[nH]1)c1ccccc1Br,-3,16683*,0,-2
COc1ccc(Cl)cc1S(=O)(=O)NCc1nc2nc(C)cc(C)n2n1,-12,3977,0,6
Cn1cnnc1SCC(=O)NCCc1ccccc1,-3,23752*,-3,-6
CCOc1ccc(/C=C2\CCCc3c2nc2ccccc2c3C(=O)O)cc1OC,4,5840,13,4
Cc1c(CC(=O)O)c(=O)oc2c(C)c(OCc3ccc(F)cc3Cl)ccc12,9,3385,2,35*
N#Cc1cc2c(nc1SCC(=O)Nc1cc(Cl)ccc1Cl)C1CCN2CC1,2,20370*,u,-2
CC(NC1CCCCC1)C(=O)NN=C(c1ccccc1)c1ccccc1 (configuration not stated),-5,4444,-1,-2
CCn1cc(C(=O)NCCCN2CCCC2)c(=O)c2cc(S(=O)(=O)N3CCc4ccccc4C3)ccc21,-3,6193,0,-6
CSc1nnc(-c2ccc(O)cc2)n1C,2,21757*,5,4
COc1ccc(N2Cc3ccccc3C2=O)cc1,-20,4399,-3,u
COc1ccc(NS(=O)(=O)c2ccc(SC)cc2)c(OC)c1,1,21230*,6,2
Cc1ccc(-c2nnn(CC(=O)N(Cc3cccs3)C(C(=O)NC(C)(C)C)c3ccco3)n2)o1 (configuration not stated),-3,11019,-1,1
Cc1nc2ccccc2c2oc(C(=O)NCCN3CCCCC3C)cc12 (configuration not stated),-5,13061,-2,-14
COc1cc(NC(=O)C2CCCCC2)c(OC)cc1NC(=O)CCC(=O)NCc1ccco1,-1,22591*,1,0

# High-throughput results from PubChem.
